One may read the AC50 as the concentration giving half of the maximal activity seen.

Assay [1] in a line: ATG_GAL4_TRANS: Attagene TRANS-FACTORIAL HepG2 Assay for GAL4 (Internal Marker) (AID 2282976; active means hit-call score of the fitted dose curve at least 0.9, where 1 is the maximum). To be noted: HepG2 Attagene TRANS GAL4 internal marker reporter. The method in brief:
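RT-PCR/capillary electrophoresis readout of reporter mRNA. HepG2, transient MRTU transfection (GAL4-UAS reporters), 24 h compound exposure. Background-control endpoint, positive direction vs DMSO baseline.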

For assay [2], the target named is Estrogen-related receptor gamma (Homo sapiens) (UniProt P62508). Put plainly: ATG_ERRg_TRANS: Attagene TRANS-FACTORIAL HepG2 Assay for human Estrogen-Related Receptor gamma (ERRg) (AID 2282977; active means hit-call score of the fitted dose curve at least 0.9, where 1 is the maximum;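 further: hits increase reporter signal over DMSO so potencies reflect activators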). To be noted: HepG2 Attagene TRANS reporter, ERRg transactivation. Summed up:
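Induction of reporter transcripts through a chimeric NR-Gal4 protein is quantified in transfected human HepG2 liver cells after 24 h chemical exposure, using RT-PCR with capillary electrophoresis detection and DMSO as baseline.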

For assay [3], the target named is Oxysterols receptor LXR-alpha (Homo sapiens) (UniProt Q13133). Put plainly: ATG_LXRa_TRANS: Attagene TRANS-FACTORIAL HepG2 Assay for human Liver X Receptor alpha (LXRa) (AID 2282980; active means hit-call score of the fitted dose curve at least 0.9, where 1 is the maximum). Particulars: HepG2 Attagene TRANS reporter, LXRa transactivation. Summed up:
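Read-out: reporter transcript levels by RT-PCR plus capillary electrophoresis, fluorescence intensity. Transiently transfected HepG2, exogenous NR-GAL4 chimera, GAL4-UAS reporters; 24 h compound exposure. Activity = increase over DMSO negative control.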

Assay [4] addresses Oxysterols receptor LXR-beta (Homo sapiens) (UniProt P55055). Description: ATG_LXRb_TRANS: Attagene TRANS-FACTORIAL HepG2 Assay for human Liver X Receptor beta (LXRb) (AID 2282981; active means hit-call score of the fitted dose curve at least 0.9, where 1 is the maximum). Particulars: HepG2 Attagene TRANS GAL4-LXRb reporter, mRNA. The method in brief:
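Measures induction of a Gal4-driven reporter transcript in HepG2 cells expressing an exogenous LXRb-Gal4 fusion. Cells are exposed to compound for 24 h before RNA isolation and RT-PCR with capillary electrophoresis detection.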

A short description of assay [5]: ATG_M_06_TRANS: Attagene TRANS-FACTORIAL HepG2 Assay for M06 Transcription Factor (Internal Marker) (AID 2282983; active means hit-call score of the fitted dose curve at least 0.9, where 1 is the maximum). Particulars: HepG2 Attagene TRANS M06 internal marker reporter. Summed up:
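Read-out: fluorescent reporter cDNA fragments resolved by capillary electrophoresis after RT-PCR and HpaI cut. Source cells were HepG2 carrying transfected multi-reporter GAL4 constructs, dosed 24 h. Increase over DMSO control analysed.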

A short description of assay [6]: ATG_M_32_TRANS: Attagene TRANS-FACTORIAL HepG2 Assay for M32 Transcription Factor (Internal Marker) (AID 2282984; active means hit-call score of the fitted dose curve at least 0.9, where 1 is the maximum;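 further: transcript level of a background control reporter unit measured by RT-PCR and capillary electrophoresis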). To be noted: HepG2 Attagene TRANS M32 internal marker reporter. The method in brief: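 After 24 h dosing of transfected HepG2 cells, total RNA was reverse-transcribed, reporter sequences PCR-amplified, 6-FAM labelled by primer extension and HpaI-digested before capillary electrophoresis. Signal increase over DMSO was fitted.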

The target in assay [7] is Nuclear receptor subfamily 4 group A member 2 (Homo sapiens) (UniProt P43354). Put plainly: ATG_NURR1_TRANS: Attagene TRANS-FACTORIAL HepG2 Assay for human Nuclear Receptor Related Protein 1 (NURR1) (AID 2282985; active means hit-call score of the fitted dose curve at least 0.9, where 1 is the maximum). To be noted: HepG2 Attagene TRANS reporter, mRNA readout. The method in brief:
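Chimeric NR-Gal4 fusion activity measured in HepG2 after 24 h treatment. Reporter transcripts detected by RT-PCR and capillary electrophoresis fluorescence; positive-direction curve fitting against DMSO.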

Assay [8] deals with Transcriptional activator Myb (Homo sapiens) (UniProt P10242). Put plainly: ATG_Myb_CIS: Attagene CIS-FACTORIAL HepG2 Assay for human Myeloblastosis (Myb) Proto-Oncogene Transcription Factor (AID 2282986). Particulars: HepG2 Attagene CIS-FACTORIAL Myb reporter transcription; actives raise or lower the signal. Summed up:
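Transiently transfected HepG2 cells, treated 24 h. Reporter mRNA quantified by RT-PCR/capillary electrophoresis; bidirectional fit relative to DMSO.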

Assay [9] in a line: ATG_NFI_CIS: Attagene CIS-FACTORIAL HepG2 Assay for human Nuclear Factor I (NFI) (AID 2282989). To be noted: HepG2 cis-regulatory reporter, NFI response element transcription; actives raise or lower the signal. Summed up:
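After transient transfection of HepG2 with cis-promoter reporter constructs and 24 h dosing, RNA is reverse-transcribed, amplified, 6-FAM end-labelled and HpaI-digested before capillary analysis. Bidirectional curve fitting against DMSO.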

In assay [10] the target is Myc proto-oncogene protein (Homo sapiens) (UniProt P01106). Description: ATG_Myc_CIS: Attagene CIS-FACTORIAL HepG2 Assay for human Myelocytomatosis (Myc) Proto-Oncogene Transcription Factor (AID 2282990). To be noted: HepG2, Attagene cis-reporter transcription factor activity; actives raise or lower the signal. Summed up: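 DMSO-normalised, bidirectionally fitted reporter mRNA signal. HepG2 cells transfected with cis reporter constructs, treated 24 h; transcripts detected by RT-PCR, 6-FAM primer extension and CE.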

The nature of assay [11]: ATG_NRF2_ARE_CIS: Attagene CIS-FACTORIAL HepG2 Assay for human Nuclear Factor Erythroid 2 Related Factor 2 (NFR2) response to Antioxidant Response Elements (ARE) (AID 2282992). To be noted: HepG2 Attagene ARE/NRF2 reporter, transcription factor activity; actives raise or lower the signal. Summed up:
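Fluorescence intensity of reporter-specific cDNA fragments, separated by capillary electrophoresis, reflects mRNA induction in transfected HepG2 cells at 24 h. Activity is fitted bidirectionally, DMSO serving as baseline.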

The nature of assay [12]: ATG_Oct_MLP_CIS: Attagene CIS-FACTORIAL HepG2 Assay for human Octamer-Binding Transcription Factor (Oct) (AID 2282993). To be noted: HepG2 Attagene cis-factorial Oct reporter, mRNA; actives raise or lower the signal. Summed up:
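Cells of the HepG2 line express promoter-controlled reporter sequences whose mRNA levels, after 24 h treatment, are measured by RT-PCR and capillary electrophoresis. Increases and decreases are scored relative to DMSO.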

The target of assay [13] is Cellular tumor antigen p53 (Homo sapiens) (UniProt P04637). Description: ATG_p53_CIS: Attagene CIS-FACTORIAL HepG2 Assay for human p53 Transcription Factor (AID 2282994). Particulars: HepG2 p53 cis-element reporter, Attagene mRNA; actives raise or lower the signal. The method in brief:
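Transiently transfected HepG2 (multiple cis reporter transcription units); exposure 24 h; reporter RNA via RT-PCR, 6-FAM extension, 2 h HpaI digest at 37 C, CE detection; DMSO baseline.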

A short description of assay [14]: BSK_3C_uPAR: BioMAP Diversity Plus: 3C Assay for Urokinase-type plasminogen activator receptor (uPAR) Biomarker Activity (AID 2282998). To be noted: BioMAP 3C HUVEC, uPAR biomarker ELISA; actives raise or lower the signal. Summed up: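 Endothelial primary cells of human umbilical vein origin received test chemical; 24 h later uPAR was assayed by ELISA. Fitting was bidirectional, DMSO as negative control.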

Assay [15] in a line: BSK_3C_VCAM1: BioMAP Diversity Plus: 3C Assay for Vascular cell adhesion molecule 1 (VCAM1) Biomarker Activity (AID 2282999). To be noted: BioMAP 3C HUVEC, VCAM1 ELISA, cytokine-stimulated; actives raise or lower the signal. Summed up: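 Vascular primary endothelium (human umbilical vein) was exposed to chemicals and assayed 24 h later. VCAM-1 levels came from ELISA, with DMSO serving as baseline for bidirectional fitting.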
Background: In an ELISA, binding on a coated surface is turned into a signal by an enzyme label.

Assay [16] is described as follows: ATG_NF_kB_CIS: Attagene CIS-FACTORIAL HepG2 Assay for human Nuclear Factor Kappa B (NF-kB) (AID 2282991). To be noted: HepG2 Attagene cis-factorial NF-kB reporter mRNA; actives raise or lower the signal. The method in brief: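 Measures mRNA induction of an NF-kB-responsive cis-element reporter in HepG2 cells transfected with multiple reporter units, sampled 24 h post-dosing; quantified by fluorescence after RT-PCR and capillary electrophoresis, fitted for activation or inhibition against DMSO.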

The target in assay [17] is Glucocorticoid receptor (Homo sapiens) (UniProt P04150). Put plainly: ATG_GR_TRANS: Attagene TRANS-FACTORIAL HepG2 Assay for human Glucocorticoid Receptor (GR) (AID 2282978; active means hit-call score of the fitted dose curve at least 0.9, where 1 is the maximum;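 further: activators score as hits since higher reporter transcript over DMSO is fitted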). Particulars: HepG2 Attagene TRANS GR reporter, mRNA transcription. The method in brief:
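Reporter transcript levels, detected by fluorescence after RT-PCR and capillary electrophoresis, served as the endpoint. HepG2 cells bearing transfected GAL4-UAS reporters responsive to NR-GAL4 chimeras were incubated with compound 24 h; DMSO defined baseline.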

The target in assay [18] is Nuclear respiratory factor 1 (Homo sapiens) (UniProt Q16656). Description: ATG_NRF1_CIS: Attagene CIS-FACTORIAL HepG2 Assay for human Nuclear Respiratory Factor 1 (NRF1) Orphan Gene (AID 2282987). To be noted: HepG2 NRF1 cis-element reporter, Attagene multiplex; actives raise or lower the signal. The method in brief:
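Cells (HepG2, transient MRTU transfection) are exposed to compound for 24 h, then RNA isolated and reporter mRNA amplified and fluorescently labelled. Fragments are separated by capillary electrophoresis; signal change is fitted bidirectionally relative to DMSO.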

A short description of assay [19]: BSK_3C_TissueFactor: BioMAP Diversity Plus: 3C Assay for Tissue Factor Biomarker Activity (AID 2282997). To be noted: BioMAP 3C HUVEC, tissue factor biomarker readout; actives raise or lower the signal. The method in brief: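 HUVEC, 3C system, 24 h post-dose; Tissue Factor by ELISA; bidirectional fit vs DMSO baseline.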

Values joined by “and” are separate entries in the source; they are usually repeats but may differ in a detail not shown here. Identical values can stand only once. Inconclusive results are not listed. Some compounds were tested as several samples or in several runs, with calls that do not always agree. Active and inactive are the calls of the source. How the source made its calls, unless noted: active means hit-call score of the fitted dose curve at least 0.9, where 1 is the maximum; inactive means score below 0.9.

Chain of Oxysterols receptor LXR-beta (Homo sapiens) (P55055 whole entry, looked up, the tested form may be a part): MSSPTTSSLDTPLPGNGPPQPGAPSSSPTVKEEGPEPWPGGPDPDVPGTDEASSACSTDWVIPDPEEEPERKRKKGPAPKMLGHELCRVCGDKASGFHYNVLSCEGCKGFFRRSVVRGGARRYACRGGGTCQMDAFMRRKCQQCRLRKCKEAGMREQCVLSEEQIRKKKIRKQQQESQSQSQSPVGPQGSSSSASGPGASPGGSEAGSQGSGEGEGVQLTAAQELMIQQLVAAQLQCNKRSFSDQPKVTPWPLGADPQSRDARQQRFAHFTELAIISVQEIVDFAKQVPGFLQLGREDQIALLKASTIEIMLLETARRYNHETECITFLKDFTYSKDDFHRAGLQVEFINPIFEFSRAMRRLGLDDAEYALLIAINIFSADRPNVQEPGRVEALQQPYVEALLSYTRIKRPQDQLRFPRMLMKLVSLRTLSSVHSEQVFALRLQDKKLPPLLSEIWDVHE
Chain of Nuclear respiratory factor 1 (Homo sapiens) (Q16656 whole entry, looked up, the tested form may be a part): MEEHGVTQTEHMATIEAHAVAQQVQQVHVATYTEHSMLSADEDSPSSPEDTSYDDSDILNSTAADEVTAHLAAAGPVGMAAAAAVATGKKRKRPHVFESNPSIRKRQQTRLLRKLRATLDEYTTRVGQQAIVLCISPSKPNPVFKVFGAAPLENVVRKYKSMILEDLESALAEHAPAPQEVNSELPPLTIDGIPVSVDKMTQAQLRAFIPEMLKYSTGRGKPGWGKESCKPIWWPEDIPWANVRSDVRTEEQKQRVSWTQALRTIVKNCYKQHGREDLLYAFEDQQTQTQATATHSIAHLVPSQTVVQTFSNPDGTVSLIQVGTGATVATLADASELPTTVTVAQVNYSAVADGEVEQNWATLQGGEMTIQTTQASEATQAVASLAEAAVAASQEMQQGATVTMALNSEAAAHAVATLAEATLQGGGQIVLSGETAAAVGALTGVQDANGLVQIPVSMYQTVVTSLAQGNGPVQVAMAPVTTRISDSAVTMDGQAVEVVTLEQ
Chain of Estrogen-related receptor gamma (Homo sapiens) (P62508 whole entry, looked up, the tested form may be a part): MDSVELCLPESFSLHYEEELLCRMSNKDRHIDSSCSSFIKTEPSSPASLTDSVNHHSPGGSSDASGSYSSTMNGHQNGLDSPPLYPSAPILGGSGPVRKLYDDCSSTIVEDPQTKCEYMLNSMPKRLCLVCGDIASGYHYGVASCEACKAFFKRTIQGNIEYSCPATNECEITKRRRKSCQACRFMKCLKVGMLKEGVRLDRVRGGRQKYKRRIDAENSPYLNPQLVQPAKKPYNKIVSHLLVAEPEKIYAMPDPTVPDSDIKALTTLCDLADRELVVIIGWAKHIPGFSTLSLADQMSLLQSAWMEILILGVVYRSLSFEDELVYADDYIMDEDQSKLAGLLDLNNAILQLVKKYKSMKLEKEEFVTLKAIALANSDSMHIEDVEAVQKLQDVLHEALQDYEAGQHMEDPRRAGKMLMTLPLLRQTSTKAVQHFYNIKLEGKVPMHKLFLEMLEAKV
Chain of Myc proto-oncogene protein (Homo sapiens) (P01106 whole entry, looked up): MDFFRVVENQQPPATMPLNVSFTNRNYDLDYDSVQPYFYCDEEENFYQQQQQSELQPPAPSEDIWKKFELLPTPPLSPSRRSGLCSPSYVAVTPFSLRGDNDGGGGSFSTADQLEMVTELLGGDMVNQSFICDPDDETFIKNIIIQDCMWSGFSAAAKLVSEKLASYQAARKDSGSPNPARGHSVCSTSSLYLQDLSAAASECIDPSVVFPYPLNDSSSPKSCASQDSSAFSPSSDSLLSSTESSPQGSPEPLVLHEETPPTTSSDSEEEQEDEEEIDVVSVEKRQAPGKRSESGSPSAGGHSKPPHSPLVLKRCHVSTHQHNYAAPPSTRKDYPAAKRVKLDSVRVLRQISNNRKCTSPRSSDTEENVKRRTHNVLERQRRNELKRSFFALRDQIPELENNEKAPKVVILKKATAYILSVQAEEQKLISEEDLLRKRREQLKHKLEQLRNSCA
Chain of Transcriptional activator Myb (Homo sapiens) (P10242 whole entry, looked up): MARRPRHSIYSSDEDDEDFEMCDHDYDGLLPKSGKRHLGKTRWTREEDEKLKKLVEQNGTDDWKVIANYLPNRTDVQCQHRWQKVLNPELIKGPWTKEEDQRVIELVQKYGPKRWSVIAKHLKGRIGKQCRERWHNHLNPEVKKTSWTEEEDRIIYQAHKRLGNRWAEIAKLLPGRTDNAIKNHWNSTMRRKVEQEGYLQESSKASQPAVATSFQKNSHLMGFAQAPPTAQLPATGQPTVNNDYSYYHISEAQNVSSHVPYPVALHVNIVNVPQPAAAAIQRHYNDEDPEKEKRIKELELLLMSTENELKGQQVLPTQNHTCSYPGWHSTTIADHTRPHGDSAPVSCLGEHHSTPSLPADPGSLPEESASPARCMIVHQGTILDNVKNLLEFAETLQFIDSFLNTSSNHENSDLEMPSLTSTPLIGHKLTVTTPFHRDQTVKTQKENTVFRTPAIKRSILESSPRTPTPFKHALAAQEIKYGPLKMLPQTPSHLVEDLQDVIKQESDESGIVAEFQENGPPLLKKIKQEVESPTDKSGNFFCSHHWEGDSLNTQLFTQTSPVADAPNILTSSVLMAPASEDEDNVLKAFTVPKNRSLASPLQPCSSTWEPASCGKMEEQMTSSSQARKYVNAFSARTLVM
Chain of Cellular tumor antigen p53 (Homo sapiens) (P04637 whole entry, looked up): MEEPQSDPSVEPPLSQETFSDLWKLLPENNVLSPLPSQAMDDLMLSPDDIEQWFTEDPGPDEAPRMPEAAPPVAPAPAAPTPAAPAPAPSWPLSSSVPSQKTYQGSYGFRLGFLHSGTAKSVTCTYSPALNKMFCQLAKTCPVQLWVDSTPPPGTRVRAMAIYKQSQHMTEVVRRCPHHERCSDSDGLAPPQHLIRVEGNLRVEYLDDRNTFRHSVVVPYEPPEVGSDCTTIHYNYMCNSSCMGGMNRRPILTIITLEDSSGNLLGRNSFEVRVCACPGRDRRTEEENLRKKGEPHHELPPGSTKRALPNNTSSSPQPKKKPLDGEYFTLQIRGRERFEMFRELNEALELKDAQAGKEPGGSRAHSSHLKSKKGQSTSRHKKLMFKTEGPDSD
Chain of Oxysterols receptor LXR-alpha (Homo sapiens) (Q13133 whole entry, looked up, the tested form may be a part): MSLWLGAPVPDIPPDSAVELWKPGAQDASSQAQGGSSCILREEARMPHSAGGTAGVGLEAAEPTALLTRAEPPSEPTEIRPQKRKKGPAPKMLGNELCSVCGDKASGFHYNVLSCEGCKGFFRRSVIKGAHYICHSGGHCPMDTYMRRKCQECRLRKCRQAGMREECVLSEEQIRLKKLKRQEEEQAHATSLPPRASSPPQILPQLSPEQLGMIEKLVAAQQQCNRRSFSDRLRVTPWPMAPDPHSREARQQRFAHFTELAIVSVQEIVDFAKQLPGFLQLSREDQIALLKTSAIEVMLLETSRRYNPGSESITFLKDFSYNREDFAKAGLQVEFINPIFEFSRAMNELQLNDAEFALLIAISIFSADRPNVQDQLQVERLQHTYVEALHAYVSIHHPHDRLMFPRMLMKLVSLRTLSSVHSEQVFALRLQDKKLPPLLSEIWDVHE
Chain of Nuclear receptor subfamily 4 group A member 2 (Homo sapiens) (P43354 whole entry, looked up, the tested form may be a part): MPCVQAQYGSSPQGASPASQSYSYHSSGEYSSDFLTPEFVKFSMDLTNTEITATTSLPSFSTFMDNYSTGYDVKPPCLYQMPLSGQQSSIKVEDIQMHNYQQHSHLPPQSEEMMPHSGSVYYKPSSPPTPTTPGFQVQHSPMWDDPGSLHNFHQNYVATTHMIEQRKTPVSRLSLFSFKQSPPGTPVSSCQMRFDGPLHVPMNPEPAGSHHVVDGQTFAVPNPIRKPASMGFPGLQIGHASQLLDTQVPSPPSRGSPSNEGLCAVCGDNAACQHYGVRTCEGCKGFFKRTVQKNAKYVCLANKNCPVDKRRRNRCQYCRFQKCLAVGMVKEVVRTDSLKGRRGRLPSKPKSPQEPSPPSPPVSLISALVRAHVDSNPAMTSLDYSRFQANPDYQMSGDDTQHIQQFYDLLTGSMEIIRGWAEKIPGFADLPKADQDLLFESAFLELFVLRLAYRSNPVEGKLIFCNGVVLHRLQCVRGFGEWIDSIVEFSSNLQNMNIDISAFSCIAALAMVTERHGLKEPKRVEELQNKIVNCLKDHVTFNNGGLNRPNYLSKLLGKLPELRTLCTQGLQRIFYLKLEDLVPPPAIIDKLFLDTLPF
Chain of Glucocorticoid receptor (Homo sapiens) (P04150 whole entry, looked up, the tested form may be a part): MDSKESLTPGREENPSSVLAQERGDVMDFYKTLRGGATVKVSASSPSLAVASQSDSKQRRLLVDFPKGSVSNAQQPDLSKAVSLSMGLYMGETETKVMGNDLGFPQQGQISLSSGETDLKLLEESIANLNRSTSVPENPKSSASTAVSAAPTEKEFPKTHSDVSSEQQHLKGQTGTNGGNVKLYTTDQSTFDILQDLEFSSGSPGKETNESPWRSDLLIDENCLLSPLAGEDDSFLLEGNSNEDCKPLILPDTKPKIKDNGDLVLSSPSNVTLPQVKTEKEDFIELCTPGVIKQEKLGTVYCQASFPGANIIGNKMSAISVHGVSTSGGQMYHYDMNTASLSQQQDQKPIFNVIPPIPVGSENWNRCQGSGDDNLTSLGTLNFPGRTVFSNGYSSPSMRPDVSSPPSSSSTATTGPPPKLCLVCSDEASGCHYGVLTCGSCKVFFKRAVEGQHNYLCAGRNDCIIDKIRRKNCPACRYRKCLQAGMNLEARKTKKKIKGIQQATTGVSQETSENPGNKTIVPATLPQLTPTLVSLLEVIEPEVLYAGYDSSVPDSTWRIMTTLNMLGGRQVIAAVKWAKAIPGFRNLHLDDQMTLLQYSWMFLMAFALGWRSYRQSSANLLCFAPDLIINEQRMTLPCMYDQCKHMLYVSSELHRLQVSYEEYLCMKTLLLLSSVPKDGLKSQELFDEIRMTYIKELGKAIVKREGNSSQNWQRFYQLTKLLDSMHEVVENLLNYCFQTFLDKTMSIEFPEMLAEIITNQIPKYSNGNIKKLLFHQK

For the compound `O=S(=O)(O)C(F)(F)C(F)(F)C(F)(F)C(F)(F)C(F)(F)C(F)(F)C(F)(F)C(F)(F)F`, the result in [1], in assay [2], in [3], in assay [4], in assay [5] and in assay [6] was inactive. Further, the compound was classed as inactive in [7], in [8], in assay [9], in assay [10], in [11] and in assay [12]. Further, the outcome in assay [13], in assay [14] and in assay [15] was inactive. Further, the AC50 in assay [9] is 133 µM (active); in [10], 23 µM (active) and 48.3 µM (active); in [11], 24.7 µM (active) [middle of 9 runs]; in [12], 135 µM (active) and 54.7 µM (active); in [13], 108 µM (active) and 66.1 µM (active) and 240 µM (active); in assay [14], 32.8 µM (active).

Take `CCCN(CCC)c1c([N+](=O)[O-])cc(C(F)(F)F)cc1[N+](=O)[O-]`: the result in assay [1], in [4], in [5], in assay [6], in [7] and in assay [8] was inactive. The call in assay [9], in assay [10], in assay [16], in assay [14] and in [15] was inactive. Also, the values for the AC50 in [11] and in [12] were 8.43 µM (active) and 2.29 µM (active), respectively.

In the case of `Cc1cc(C)nc(NC(=O)NS(=O)(=O)c2ccccc2C(=O)OC2COC2)n1`, the result in assay [2], in assay [17], in assay [4], in assay [5], in assay [8] and in assay [18] was inactive. Further, the call in assay [9], in assay [10], in assay [16], in [11], in assay [13] and in assay [19] was inactive. The outcome in assay [14] and in [15] was inactive. Besides, in [12], the AC50 is 50 µM (active).

Regarding `CC(C)(C)C(O)C(Oc1ccc(Cl)cc1)n1cncn1` (stereo not given), the outcome in [1], in assay [3], in [4], in assay [5], in assay [6] and in [7] was inactive. Moreover, the result in [8], in [18], in assay [9], in [10], in assay [16] and in assay [11] was inactive. Besides, the compound was classed as inactive in assay [12], in [13], in assay [19], in [14] and in [15]. The AC50 is 4.01 µM (active) in assay [11] and 2.07 µM (active) in assay [12].

Turning to `CC(C)OC(=O)Nc1cccc(Cl)c1`, the result in [2], in assay [3], in assay [4], in [5], in assay [6] and in assay [7] was inactive. Also, the call in assay [8], in assay [18], in [9], in assay [10], in assay [16] and in assay [13] was inactive. The result in [14] and in [15] was inactive. Moreover, the AC50 in assay [11] is 21 µM (active); in assay [12], 39.4 µM (active).

Consider `CC1(C)C(C=C(Cl)Cl)C1C(=O)OC(C#N)c1ccc(F)c(Oc2ccccc2)c1` (stereo not given), for which the compound was called inactive in assay [1], in assay [2], in assay [17], in assay [4], in assay [5] and in [6]. Besides, the compound was called inactive in assay [7], in assay [8], in assay [9], in [10], in assay [16] and in [13]. For the same compound, the result in [14] and in assay [15] was inactive. Moreover, the AC50 in [11] was 7.81 µM (active); in [12], 2.22 µM (active).

These data come from PubChem BioAssay (EPA / NIEHS).
